# Shown are actives, neighbours in structure and some others; about 5% of the full set was active somewhere.
# EBI2 block: blocks human EBI2 receptor beta-arrestin signaling | 360,000 tested, 0.81% active | EBI2 beta-arrestin recruitment, luminescence, 7a,25-OHC stimulated | AID 651636 | inhibition, % at 5 µM | P32249; in the data active = inhibition above about 38%;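 note: enzyme fragment complementation signal reports receptor beta-arrestin coupling in cells; 0% = agonist plus DMSO wells and 100% = wells without agonist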
# Target sequence (P32249 whole entry, looked up, the tested form may be a part): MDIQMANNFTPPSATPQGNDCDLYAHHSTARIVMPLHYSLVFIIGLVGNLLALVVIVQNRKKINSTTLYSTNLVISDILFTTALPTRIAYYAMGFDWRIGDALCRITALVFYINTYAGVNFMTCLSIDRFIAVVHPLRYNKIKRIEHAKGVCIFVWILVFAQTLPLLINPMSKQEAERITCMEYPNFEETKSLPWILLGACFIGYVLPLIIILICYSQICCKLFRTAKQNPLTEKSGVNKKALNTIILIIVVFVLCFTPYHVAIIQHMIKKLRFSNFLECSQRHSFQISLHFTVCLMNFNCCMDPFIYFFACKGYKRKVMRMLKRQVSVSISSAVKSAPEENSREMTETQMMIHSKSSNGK
# SENP8 block-1: SENP8 protease inhibition | Q96LD8 | purified SENP8, Z-RLRGG-aminoluciferin cleavage, luminescence | inhibition, % at 10 µM | 330,000 tested, 1.2% active | AID 2540; in the data active = inhibition above about 50%
# Target sequence (Q96LD8 whole entry, looked up): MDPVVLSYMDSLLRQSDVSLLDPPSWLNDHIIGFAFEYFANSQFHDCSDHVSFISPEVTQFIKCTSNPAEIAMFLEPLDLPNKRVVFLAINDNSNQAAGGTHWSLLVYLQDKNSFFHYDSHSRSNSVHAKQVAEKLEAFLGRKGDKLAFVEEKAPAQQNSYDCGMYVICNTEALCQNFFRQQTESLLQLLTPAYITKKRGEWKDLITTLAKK
# SENP8 block-2: blocks human SENP8 cleavage of Nedd8 substrate; Q96LD8; recombinant SENP8, Nedd8 substrate fluorescence; inhibition, % at 20 µM; 360,000 tested, 0.64% active; AID 602440; in the data active = inhibition mostly above about 40%, no sharp cut-off; inactive = mostly below about 27%
# SENP6 block: inhibitors of human SENP6 protease. 330,000 tested, 1.8% active. AID 2599. Q9GZR1. Recombinant SENP6 catalytic domain, aminoluciferin luminescence. inhibition, % at 10 µM;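 active = inhibition above about 50% at the single tested dose, limit read from the data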;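 note: plate controls were DMSO wells with enzyme for no effect and DMSO wells lacking enzyme for full effect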
# SENP7 inh: blocks the human protease SENP7. Q9BQF6. AID 434973. 330,000 tested, 1.5% active. inhibition, % at 5 µM. recombinant SENP7, Z-RLRGG-aminoluciferin luminescence, 40 min;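 active = inhibition above about 50% at the single test dose, limit read from the data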;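 note: plate controls were DMSO with enzyme for no effect and no enzyme buffer wells for full effect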
# AHR activator: activates the human aryl hydrocarbon receptor; P35869; AHR-responsive luciferase reporter cells, luminescence; activation, % at 5 µM; 320,000 tested, 2.5% active; AID 2796; in the data active = activation above about 47%;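 note: 0% = vehicle wells and 100% = reference agonist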
# SENP8 confirm: human SENP8 inhibition, confirmed; shares compounds with SENP7 inh; Recombinant SENP8, Z-RLRGG-aminoluciferin luminescence, 60 min; inhibition, % at 12.5 µM; 6,200 tested, 40% active; AID 488912;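 active = mean inhibition across replicates above about 50%, limit read from the data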
# SENP6 conf: confirmation of human SENP6 protease inhibitors; shares compounds with SENP7 inh; AID 488915; recombinant SENP6, Z-RLRGG-aminoluciferin luminescence; 6,200 tested, 58% active; inhibition, % at 12.5 µM
# SENP7 confirm: human SENP7 inhibition, confirmed; shares compounds with SENP7 inh; recombinant SENP7, Z-RLRGG-aminoluciferin luminescence, 40 min; inhibition, % at 12.5 µM; 6,200 tested, 69% active; AID 488917
# Casp3 select: caspase-3 inhibition (SENP selectivity assay); inhibition, % at 12.5 µM; AID 488918; purified caspase-3, Z-DEVD-aminoluciferin luminescence, 60 min; 6,200 tested, 60% active; shares compounds with SENP7 inh;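 active = mean inhibition above about 50%, limit read from the data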;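 note: plate controls were enzyme with DMSO for no effect and wells without caspase-3 for full effect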
# SENP luc ctr: counter-screen for SENP inhibitors: luminescence interference | shares compounds with SENP7 inh | Pre-incubated SENP8/Z-RLRGG-aminoluciferin, luciferase luminescence interference | inhibition, % at 12.5 µM | 6,200 tested, 39% active | AID 488919;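 active = mean inhibition above about 50% when retested at one dose, limit read from the data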;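 note: plate controls were DMSO wells with completed reaction for no effect and substrate without enzyme for full effect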
# * marks the source's active call; other numbers are inactive results; . = no result given.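 Rule for the calls, unless noted: active = mean inhibition above about 50% in the one-dose retest (limit read from the data); inactive = the rest.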
SMILES,EBI2 block,SENP8 block-1,SENP8 block-2,SENP6 block,SENP7 inh,AHR activator,SENP8 confirm,SENP6 conf,SENP7 confirm,Casp3 select,SENP luc ctr
CSc1nc2sc3c(c2c(=O)n1C)CCC(C)C3 (configuration not stated),6,48,-7,63*,50*,56*,7,7,19,25,10
CC1CCN(c2ccc(NC(=O)c3ccc(Br)o3)cc2)CC1,-11,56*,10,81*,88*,4,32,30,26,27,14
COc1cccc(C(=O)Nc2cc(Cl)c(O)c(Cl)c2)c1,-4,55*,8,71*,59*,33,64*,64*,89*,85*,68*
Cc1ccnc(NC(=O)c2cc3ccccc3oc2=O)c1,-3,82*,9,72*,95*,8,24,30,22,55*,1
COc1ccc(-c2noc(Cc3ccccc3OC)n2)cc1,12,-14,20,-3,0,2,.,.,.,.,.
NC(=O)c1ccc(NC(=O)c2cccc(Oc3ccccc3)c2)cc1,-5,10,9,38,68*,-2,-28,-9,0,16,-3
O=C(Nc1ccc2c(c1)CCC2)c1cccc(OC(F)F)c1,4,68*,16,79*,75*,3,61*,68*,91*,55*,69*
Cc1ccc(-n2nc3ccc(NC(=O)C(C)C)cc3n2)cc1,-12,39,-376,76*,80*,40,-15,-1,40,5,-3
COc1ccc(-c2cccc(C(=O)Nc3cccc(C(=O)O)c3)c2)cc1,-10,53*,0,84*,59*,4,69*,83*,96*,20,77*
O=C(Nc1nc2ccsc2c(=O)s1)c1ccc(F)cc1,-6,94*,-83,96*,100*,-2,37,93*,47,56*,18
COc1ccc(OC)c(CN2C(=O)CSCC2(C)C(=O)NCc2ccccc2)c1 (configuration not stated),-8,.,22,.,.,.,.,.,.,.,.
O=S1(=O)C[C@@H](O)[C@@H](Nc2ccccc2)C1,-9,3,23,-1,7,0,.,.,.,.,.
COc1ccc2c(c1OC)C(=O)OC2Nc1nc(-c2ccc(-c3ccccc3)cc2)cs1 (configuration not stated),10,69*,-308,83*,63*,2,51*,49,56*,38,74*
CCc1ccc(NC2=NC(C(=O)c3ccccc3)CC(=O)N2)cc1 (configuration not stated),-7,1,14,-4,-7,2,.,.,.,.,.
Cc1ccc2oc(C(=O)Nc3nnc(C)s3)c(C)c2c1,2,4,-45,37,59*,12,13,12,22,32,6
Cc1nc(CS(=O)(=O)c2ccccc2)cc(Sc2ccccc2Cl)n1,43,0,14,8,-3,9,.,.,.,.,.
CCS(=O)(=O)N1Cc2cc(C(=O)NCC3CC3)nc(-c3cccc(-c4cccnc4)c3)c2[C@@H]1CCO,10,.,18,.,.,.,.,.,.,.,.
O=C(Nc1ccc2c(c1)CCC2)c1ccc(F)cc1,4,1,14,87*,87*,14,85*,84*,96*,82*,80*
CN(C)C(=O)c1cc2c(c(-c3cccc(C4=CCCCC4)c3)n1)[C@@H](CCO)N(S(=O)C(C)(C)C)C2 (some centres not stated),-1,.,-8,.,.,.,.,.,.,.,.
CC1CCCN(C(c2ccccc2)c2sc3ncnn3c2O)C1 (configuration not stated),-9,0,16,-4,-4,0,.,.,.,.,.
O=C1C=C(Nc2ccccc2)C(=O)c2ccccc21,-2,80*,25,90*,82*,11,26,29,47,47,14
CCCC(=O)Nc1ccc(N2CCN(C(=O)c3cc4ccccc4o3)CC2)cc1,10,-2,14,0,-5,-1,.,.,.,.,.
COc1ccc(C2/C=C\CN(C(=O)C3CCCC3)[C@H](Cc3ccccc3)C(=O)N2Cc2ccc(F)cc2)cc1 (some centres not stated),34,-5,14,-14,-6,0,.,.,.,.,.
Oc1c(N=Nc2ccccc2)sc2ccccc12,14,95*,1,98*,99*,29,75*,98*,103*,96*,10
CCOC(=O)Cn1c(=O)c2c(nc3n2CCCCN3c2ccc(C)cc2)n(C)c1=O,7,-2,-11,-3,-3,2,.,.,.,.,.
SMILES,EBI2 block,SENP8 block-1,SENP8 block-2,SENP6 block,SENP7 inh,AHR activator,SENP8 confirm,SENP6 conf,SENP7 confirm,Casp3 select,SENP luc ctr
Cc1ccc(OCC(O)Cn2nc(C)cc2C)cc1 (configuration not stated),-6,8,26,1,6,0,.,.,.,.,.
N/C(=N\OC(=O)c1ccc([N+](=O)[O-])cc1Cl)c1ccccn1,-13,91*,32,96*,95*,18,82*,96*,102*,97*,17
CS(=O)(=O)N(CC(=O)NCCSc1ccccc1)c1ccc2c(c1)OCO2,22,1,4,-1,-3,-1,.,.,.,.,.
O=C(NCC1CCCN1S(=O)(=O)c1cccs1)C(=O)Nc1ccccc1Cl (configuration not stated),-3,-3,-10,6,0,-1,.,.,.,.,.
C/C(=N\OC(=O)c1ccc(F)cc1)c1nccs1,6,35,9,74*,84*,0,22,25,50*,56*,21
CN=c1scc(-c2ccco2)n1/N=C/c1ccc(O)c(O)c1,11,56*,-16,68*,8,.,59*,63*,86*,45,62*
Cc1ccc(NC(=O)COC(=O)c2ccc([N+](=O)[O-])o2)cc1S(=O)(=O)N1CCCCCC1,-6,-2,33,20,-10,0,.,.,.,.,.
Cc1cc(O)c(/C=N/Nc2ccccc2Cl)c(=O)o1,-6,74*,-106,84*,41,8,72*,68*,87*,88*,63*
Cc1ccc(S(=O)(=O)Cn2nnnc2C(C(C)C)N2CCSCC2)cc1 (configuration not stated),11,-11,15,-2,-10,1,.,.,.,.,.
CCCSc1nc2ccsc2c(=O)n1CC,-6,-1,12,-7,-3,1,.,.,.,.,.
COc1ccc(C2c3ccc(O)cc3Oc3ncn4nc(-c5ccncc5)nc4c32)cc1OC (configuration not stated),37,8,8,67*,-2,11,12,8,5,2,-3
Cc1ccc(C(=O)N/C(N)=N/c2nc3ccccc3o2)cc1,9,-14,4,-8,-3,30,.,.,.,.,.
